# Test results as given in paper PMC4336329 (PLoS ONE, 2015).
# In all, about 310,000 compounds went through this assay and about 14,000 (4.5%) showed an effect of 50% or more. Effects have a minus sign here. The entries come from a sample that favours strong results as a whole.
# Molecular target: human ether-à-go-go-related gene (hERG) potassium channel (human, UniProt Q12809)
# Experiment: primary screen, population patch clamp on CHO cells stably expressing hERG; higher = less effect of the substance
# 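Also: peak tail current of the secondary pulse compared with the same well before compound.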
# Chain of human ether-à-go-go-related gene (hERG) potassium channel (Q12809 whole entry, looked up): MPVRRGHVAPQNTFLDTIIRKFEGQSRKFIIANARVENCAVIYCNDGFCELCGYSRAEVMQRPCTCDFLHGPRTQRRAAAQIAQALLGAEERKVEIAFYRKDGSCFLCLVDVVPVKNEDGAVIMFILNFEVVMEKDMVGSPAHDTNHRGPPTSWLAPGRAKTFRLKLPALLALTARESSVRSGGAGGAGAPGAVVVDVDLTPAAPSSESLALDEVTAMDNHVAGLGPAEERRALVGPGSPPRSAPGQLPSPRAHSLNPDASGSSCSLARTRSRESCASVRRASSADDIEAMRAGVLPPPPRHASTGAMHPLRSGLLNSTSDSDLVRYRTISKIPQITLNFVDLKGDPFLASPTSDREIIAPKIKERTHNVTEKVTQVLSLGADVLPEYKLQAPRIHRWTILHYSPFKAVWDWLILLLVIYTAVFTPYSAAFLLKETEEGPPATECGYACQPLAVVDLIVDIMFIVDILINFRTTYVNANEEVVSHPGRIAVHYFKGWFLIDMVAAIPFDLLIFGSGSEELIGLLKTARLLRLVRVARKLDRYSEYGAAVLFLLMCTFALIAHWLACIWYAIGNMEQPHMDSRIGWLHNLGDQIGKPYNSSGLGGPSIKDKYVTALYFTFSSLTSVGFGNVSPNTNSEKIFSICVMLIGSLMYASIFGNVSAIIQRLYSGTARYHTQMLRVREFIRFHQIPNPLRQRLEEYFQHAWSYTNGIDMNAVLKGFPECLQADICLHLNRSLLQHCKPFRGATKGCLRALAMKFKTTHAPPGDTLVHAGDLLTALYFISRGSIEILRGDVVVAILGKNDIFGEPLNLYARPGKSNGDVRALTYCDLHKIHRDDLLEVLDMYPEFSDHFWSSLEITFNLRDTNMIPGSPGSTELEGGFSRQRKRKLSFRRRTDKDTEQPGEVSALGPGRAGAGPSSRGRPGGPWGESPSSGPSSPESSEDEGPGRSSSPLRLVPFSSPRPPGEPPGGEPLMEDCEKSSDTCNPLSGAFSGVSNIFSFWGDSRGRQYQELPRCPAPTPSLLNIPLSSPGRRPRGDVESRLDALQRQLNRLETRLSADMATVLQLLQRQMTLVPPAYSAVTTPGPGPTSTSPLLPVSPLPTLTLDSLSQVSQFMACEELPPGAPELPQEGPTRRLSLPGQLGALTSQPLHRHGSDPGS
row,SMILES,"hERG current change (%, negative = inhibition) at 10uM [%]"
1,CCOc1ccc(NC(=O)CNC(=O)c2ccc(OC)c(OC)c2)cc1,0.00778
2,O=C(C1CCC(=O)N(C2CC2)C1)N1CCN(c2ccc(Cl)cc2)CC1 (stereo not shown),-38.1
3,O=C(CNC(=O)c1ccco1)OCc1c(F)cccc1Cl,-5.42
4,Cc1ccc(CSc2ccc3nnc(-c4cccnc4)n3n2)cc1,-79.3
5,O=C(NCCN1CCN(S(=O)(=O)c2ccc([N+](=O)[O-])cc2)CC1)C(=O)Nc1ccccc1,13.5
6,CC(NC(=S)NC1CCCCC1)C(c1cccs1)N1CCOCC1 (stereo not shown),-0.732
7,O=C(CSc1ncnc2c1nnn2Cc1ccccc1F)NCC1CCCO1 (stereo not shown),-2.7
8,CCN1C(=O)/C(=C/C=C2/SCCN2C)SC1=S,4.78
9,Cc1cc(C)c2sc(N(CCCN(C)C)C(=O)c3ccc(S(=O)(=O)N4CCc5ccccc5C4)cc3)nc2c1.Cl,4.44
10,c1cnc2ccc(C(c3nnnn3C3CCCC3)N3CCSCC3)cc2c1 (stereo not shown),-3.72
11,CC(C)C(=O)NC(=S)Nc1sc2c(c1C(N)=O)CCCC2,13.5
12,COc1ccc(C)cc1NC(=O)CSc1ccc(Cl)cc1,11.1
13,Cc1ccc(C2=CC(c3ccc(C)cc3)n3ncnc3N2)cc1 (stereo not shown),-17.6
14,Cc1cc(Cl)cc(Cl)c1OCCN1CCCC1,-55
15,O=C(c1ccccc1)c1ccc2c(c1)OCCCO2,-5.56
16,S=c1[nH]nc(COc2cccc(Cl)c2)n1Cc1ccccc1,34.4
17,Cl.Fc1ccccc1CNCCC(Cc1ccccc1)c1ccc2c(c1)OCO2 (stereo not shown),-50.6
18,Cn1nc(C(=O)N2CCN(S(=O)(=O)/C=C/c3ccccc3)CC2)c2ccccc2c1=O,-65.1
19,Cc1cc(N2C(=O)C(O)=C(C(=O)c3ccco3)C2c2ccc(Cl)cc2)no1 (stereo not shown),-6.77
20,CCN(CC(=O)NCc1cccs1)S(=O)(=O)c1ccc(C(C)C)cc1,-53.3
21,O=C(/C=C/c1ccccc1Cl)N1CCCN(C(=O)/C=C/c2ccccc2Cl)CC1,-26.1
22,COc1ccc(CN2CCCC(C(=O)N(C)Cc3ccccc3)C2)cc1OC.O=C(O)C(=O)O (stereo not shown),-71.1
23,CN(C)CCn1c2c(c(SCC(=O)Nc3cccc4ccccc34)nc1=O)CCC2,-13.6

row,SMILES,"hERG current change (%, negative = inhibition) at 10uM [%]"
1,Cc1cc(/C=C(\C#N)C(=O)NC2CCCCCC2)c(C)[nH]1,9.54
2,CCc1ccc(CNC(=O)C2CCN(c3nnc(C)c4c(C)n(-c5ccc(C)cc5)nc34)CC2)cc1,-1.17
3,C(=N\Nc1nc(Nc2ccccc2)nc(Nc2ccccc2)n1)/c1cccnc1,-4.87
4,CCCn1c(C)cc(C(=O)CSc2nc3nc(C)cc(C)n3n2)c1C,6.97
5,Cn1c(-c2ccc(Cl)cc2)cnc1NCc1cc2c(cc1[N+](=O)[O-])OCO2.O=C(O)C(=O)O,-62.6
6,O=C(Nc1ccc(C(=O)N2CCCCC2)cc1)c1ccc(Br)cc1,3.55
7,CCN1CCN(C(c2ccc(OC)cc2)C(O)C(=O)c2c[nH]c3ccccc23)CC1 (stereo not shown),-69
8,CCC(C(=O)Nc1cccc(C(F)(F)F)c1)c1ccccc1 (stereo not shown),3.89
9,Cc1ccc(-n2nc3c(N4CCC(C(=O)N5CCN(C)CC5)CC4)nnc(C)c3c2C)cc1,11.9
10,O=C(C[n+]1cc(-c2ccc(F)cc2)n2c1CCC2)OCc1ccccc1.[Br-],-11.9
11,O=C(CS(=O)(=O)c1ccccc1)N1CCN(c2ccccc2)CC1,2.36
12,CC(=O)N1c2c(cc(Br)cc2S(=O)(=O)N2CCOCC2)CC1C (stereo not shown),-0.158
13,CC(C)Oc1ccccc1C1Nc2ccccc2C(=O)N1c1ccc2c(c1)OCCO2 (stereo not shown),3.43
14,Cc1ccc(C(=O)Nc2ccccc2N2CCN(C(=O)C(C)C)CC2)cc1,-19.1
15,Cc1cc(=O)n2c3ccccc3n(CC(O)CN3CCOCC3)c2c1C#N (stereo not shown),17.9
16,CC(=O)COC(=O)C1CCN(S(=O)(=O)c2cc([N+](=O)[O-])ccc2Cl)CC1,-51.8
17,CC(C)(C)NCc1ccccc1OCc1cccs1.Cl,6.17
18,O=C(CSc1nnc(-c2ccco2)n1Cc1ccccc1)c1ccccc1,-18.4
19,CCNC(=O)NC(=O)COC(=O)c1ccccc1SCC(=O)NC(=O)NCC,3.64
20,O=C(NC1CCCCC1)N1CCN(C(=O)c2ccco2)CC1,-6.24
21,CCCSc1nc(N)c(C#N)c(-c2ccc(C)cc2)c1C#N,15.7
22,CC(=O)Nc1ccc(NC(=O)c2ccc([N+](=O)[O-])cc2Cl)cc1,6.15
23,CO[C@@H]1[C@@H](O[C@@H]2O[C@H](C)[C@@H](O[C@H]3C[C@@](C)(OC(=O)CC(C)C)[C@@H](O)[C@H](C)O3)[C@H](N(C)C)[C@H]2O)[C@@H](CC=O)C[C@@H](C)[C@@H](O)C=CC=CC[C@@H](C)OC(=O)C[C@H]1OC(C)=O,-6.51
